Assay outcomes as filed in PubChem.
VDR inh = vitamin D3 receptor (human) inhibition | VDR-SRC2-3 peptide fluorescence polarization, 2 h | Potency, µM, most hits filed as inhibitors | hit rate 0.93% among 400,000 | AID 504847
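After 23 nl compound addition and a short centrifugation, plates sat for 2 hours at ambient temperature; polarization of fluorescence then indicated loss of VDR binding to peptide SRC2-3.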
JMJD2A Tudor = inhibitors of human JMJD2A Tudor domain | O75164 | AlphaScreen JMJD2A-Tudor / H3K4me3 peptide binding | Potency, µM (series often up to 114 µM), hits mostly inhibitors | hit rate 4.4% among 390,000; further: nearly all actives have a fitted effect of over 50% in size
Target sequence (O75164 whole entry, looked up, the tested form may be a part): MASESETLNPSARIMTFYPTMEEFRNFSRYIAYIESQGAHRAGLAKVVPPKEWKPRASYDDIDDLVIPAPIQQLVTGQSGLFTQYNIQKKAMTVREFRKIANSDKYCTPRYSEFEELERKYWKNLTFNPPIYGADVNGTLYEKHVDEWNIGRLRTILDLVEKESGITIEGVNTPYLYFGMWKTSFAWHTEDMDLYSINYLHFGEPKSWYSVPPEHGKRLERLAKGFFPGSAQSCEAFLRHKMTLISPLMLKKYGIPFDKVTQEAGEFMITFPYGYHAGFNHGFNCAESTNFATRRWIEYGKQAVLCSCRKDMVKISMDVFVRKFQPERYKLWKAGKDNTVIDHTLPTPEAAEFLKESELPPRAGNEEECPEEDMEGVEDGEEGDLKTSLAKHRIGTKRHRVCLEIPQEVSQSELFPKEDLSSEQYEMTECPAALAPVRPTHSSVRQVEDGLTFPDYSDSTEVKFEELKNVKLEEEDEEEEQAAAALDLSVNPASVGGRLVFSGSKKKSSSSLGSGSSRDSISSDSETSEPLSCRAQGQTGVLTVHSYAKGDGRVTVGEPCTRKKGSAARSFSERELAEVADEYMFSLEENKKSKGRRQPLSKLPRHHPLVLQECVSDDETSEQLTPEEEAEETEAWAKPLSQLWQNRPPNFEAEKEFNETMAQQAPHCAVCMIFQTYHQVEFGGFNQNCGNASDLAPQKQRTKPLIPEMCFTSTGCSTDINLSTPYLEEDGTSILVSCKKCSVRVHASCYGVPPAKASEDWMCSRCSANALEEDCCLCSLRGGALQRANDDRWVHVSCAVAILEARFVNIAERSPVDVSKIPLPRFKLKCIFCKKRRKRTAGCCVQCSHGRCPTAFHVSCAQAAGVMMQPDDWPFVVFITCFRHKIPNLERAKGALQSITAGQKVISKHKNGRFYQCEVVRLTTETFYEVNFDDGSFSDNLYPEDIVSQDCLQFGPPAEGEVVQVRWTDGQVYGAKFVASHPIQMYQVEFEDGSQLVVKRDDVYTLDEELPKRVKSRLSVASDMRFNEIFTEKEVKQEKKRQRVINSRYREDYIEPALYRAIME
L3MBTL1 block = L3MBTL1 (human) inhibition; hit rate 0.66% among 230,000; AlphaScreen L3MBTL1–H3K9me1 peptide binding; Potency, µM (highest dose often 57.1 µM), actives largely listed as inhibitors; Q9Y468; further: nearly all actives have a fitted effect of over 60% in size
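AlphaScreen proximity signal between nickel-chelate acceptor and streptavidin donor beads (final 10 ug/mL) reports binding of 50 nM L3MBTL1 to 75 nM biotin-H3 K9me1 peptide; complex incubated with compounds 30 min at room temperature; cefsulodin titration as control.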
HP1b chromo inh = HP1-beta chromodomain-methylated histone interaction inhibition | P83916 | AlphaScreen HP1-beta / biotin-H3K9me3 peptide binding | Potency, µM (doses to about 114 µM), hits mostly inhibitors | hit rate 0.56% among 390,000 | AID 540317; further: nearly all actives have a fitted effect of over 70% in size
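AlphaScreen: HP1-beta (50 nM) preformed 30 min with biotin-H3(1-18)K9me3 peptide (50 nM) in PBS pH 7.4, 0.01% Tween-20. Compound added for 30 min at RT, then streptavidin donor/nickel chelate acceptor beads (10 ug/mL) for 30 min.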
BAZ2B inh = blocks human BAZ2B | Q9UIF8 | AlphaScreen BAZ2B-H3K14Ac peptide displacement | Potency, µM (top dose mostly 114 µM), most hits filed as inhibitors | hit rate 4.4% among 360,000 | AID 504333; further: nearly all actives have a fitted effect of over 60% in size
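AlphaScreen luminescence quantifies BAZ2B engagement of H3K14Ac peptide; the protein and biotinylated peptide are both at 50 nM final, buffer PBS pH 7.4 with 0.01% Tween-20, all steps at room temperature.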
PLK1 PBD block = PLK1 (human) polo-box domain binding inhibition | P53350 | Plk1 PBD binding of FITC phosphopeptide, fluorescence polarization | Potency, µM, usual class: inhibitors | hit rate 2.8% among 360,000 | AID 720504; further: series mostly up to about 57 µM; nearly all actives have a fitted effect of over 65% in size
Hits are given with their value; - = inactive; ? = inconclusive; . = no result given; [ ] = dose if it differs, or a comment. Most compounds without a hit are left out; they make up all but 6.9% or so of the library. The call rests on the fitted dose curve; in most records, active means well fitted curve in the direction sought with a large enough effect; inconclusive means small, poorly fitted or top-dose-only effect, or another doubt; inactive means no such curve, though single readings can be large; an effect the other way counts as inactive or inconclusive.

SMILES	VDR inh	JMJD2A Tudor	L3MBTL1 block	HP1b chromo inh	BAZ2B inh	PLK1 PBD block
COc1ccc(NC(=O)CN(C)C(=O)c2ccc(N3CCCCC3)c([N+](=O)[O-])c2)cc1	-	-	-	-	?	-
COc1cc(C=NNc2ccc(S(=O)(=O)Nc3ccccc3C(=O)O)cc2[N+](=O)[O-])ccc1O	?	25µM	?	?	.	?
COc1ccc(C(=O)c2c(C(F)(F)F)oc3c2C(=O)c2ccccc2C3=O)cc1	-	?	.	?	7.94µM	-
CC(=NNC(=S)N(Cc1ccccn1)Cc1ccccn1)c1cnccn1	-	18µM	.	?	.	-
Cc1ccc(S(=O)(=O)c2nc(-c3ccccc3)oc2N2CCCC2)cc1	?	28.2µM	-	?	?	-
O=C(Nc1ccc(Nc2ccccc2)cc1)c1ccc(Cl)c([N+](=O)[O-])c1	-	50.1µM	-	?	39.8µM	-
CCCOc1ccccc1NC(=O)c1ccc(N)cc1	-	-	-[11.4 µM]	-	-	-
CCOc1ccc(OCc2ccc(C(=O)N/N=C(\C)c3ccccn3)cc2)cc1	-	-	-	-	?	-
CCN(Cc1ccccc1)S(=O)(=O)c1ccc(C(=O)N(CCCN(C)C)c2nc3c(C)c(C)ccc3s2)cc1	-	?	-	-	10µM	-
CCn1c(SCc2nc3sc(C(=O)O)c(C)c3c(=O)[nH]2)nnc1-c1ccc(Cl)cc1	-	-	-[11.4 µM]	-	56µM	-
O=C(O)CCCN1C(=O)C(=O)/C(=C(/O)c2ccccc2)C1/C=C/c1ccccc1 (centres undefined)	?	45µM	-	-	?	13µM
CC(C)Cc1nnc(NC(=O)CCS(=O)(=O)c2ccc(Cl)cc2)s1	-	-	.	-	-	?
O=C(NN=C1c2ccccc2-c2ccccc21)c1ccccc1	-	-	3.16µM	-	28.2µM	-
O=C(Cn1cc(C(=O)c2cccs2)c2ccccc21)NCc1ccc2c(c1)OCO2	-	-	.	-	-	-
N/C(=N\N=C\c1ccc(O)c(O)c1)c1nonc1N	-	-	-	-	45µM	-
COC(=O)c1c(C(=O)OC)c2cccc3cc(-c4ccccc4)c4ccc1c4n32	-	8.9µM	.	?	2.5µM	?
Cc1ccc(NC(=O)CSc2nc3ccccc3c(=O)n2CCCC(=O)NCC2CCCO2)cc1 (centres undefined)	-	?	.	-	-	27µM
COc1cc(C(=O)N2c3ccccc3CCC2C)cc(OC)c1OC (centres undefined)	-	-	-[2.29 µM]	-	-	-
Cc1ccc(CS/C(Nc2ccccc2C)=C(\C#N)C(N)=O)c(C)c1	-	-	-	-	-	-
COc1ccc(/C=C2\CCC(C3CCCC3)C2=O)cc1 (centres undefined)	-	-	.	-	-	-
O=C(O)CCCC(=O)Nc1ccc(Cl)c(Cl)c1	-	-	-	-	-	-
O=C(c1ccco1)N1CCC2(CC1)CCN(c1ccccn1)CC2	-	.	.	.	.	.
CCN(CC)CCC12CC(C)OC1=Nc1ccccc1NC2=O (centres undefined)	.	.	.	.	.	-
CC(=O)c1cccc(NC(=O)N2CCC(NC(=O)c3ccco3)CC2)c1	-	-	.	-	-	-
N#CCCn1c(=O)c(-c2ccc(Cl)cc2)nc2cnc(N3CCNCC3)nc21	-	.	.	.	.	.
SMILES	VDR inh	JMJD2A Tudor	L3MBTL1 block	HP1b chromo inh	BAZ2B inh	PLK1 PBD block
O=C(Oc1c(Cl)cc(Cl)c2cccnc12)c1ccco1	-	89µM	.	-	?	-
O=S(=O)(c1ccccc1)N1CCN(Cc2cccc(Cl)c2)CC1	-	8.9µM	.	-	32µM	-
CCn1cc(Cl)c(C(=O)Nc2nc3ccccc3n2CCN2CCCCC2)n1	-	?	-	-	79µM	-
CC(=O)c1cccc(Nc2ncnc3c2cnn3C)c1	-	-	.	-	-	.
COc1cc(F)c(S(=O)(=O)N2CCN(S(=O)(=O)c3cccc(N)c3)CC2)c(F)c1	.	-	.	.	.	.
COc1ccc(N2CCC(CNC(=S)Nc3cccc(C)c3)C2)cc1 (centres undefined)	-	44.7µM	?	?	12.6µM	?
COc1ccccc1NC(=O)C1=C(C)Nc2c(C(=O)Nc3ccc(F)cc3)cnn2C1c1ccc(Cl)cc1 (centres undefined)	-	-	.	-	-	.
Cc1c2cnn(CC(=O)N3CCOCC3)c(=O)c2c(C)n1Cc1ccccc1F	?	-	-	-	-	-
Nc1nonc1C(=O)N/N=C/c1ccc(-c2ccc(Cl)c(C(=O)O)c2)o1	-	-	-	-	79.4µM	-
O=c1[nH]c(N2CCCCC2)nc2ncn(Cc3ccccc3)c12	?	-[11.4 µM]	-	-	-	27µM
Cc1ccc(C)c(S(=O)(=O)NCc2ccncc2)c1	-	-	-	-	-	-
OC[C@@H]1CN(CCN2CCOCC2)C[C@H](n2cnc3c(NC4CCCC4)ncnc32)O1	.	.	.	.	.	-
COc1ccc(-c2nc(S(=O)(=O)c3ccccc3)c(N3CCOCC3)o2)cc1	-	79.4µM	-	-	-	-
CCc1ccc(NC(=O)CN2C(=O)C(c3ccc(F)cc3)=NC2(C)C)cc1	-	-	.	-	-	.
CCC1CN(C(=O)N2CCC(C(=O)NCCc3ccccc3OC)CC2)c2ccccc2O1 (centres undefined)	-	-	.	-	-	-
S=C(Nc1cccc(Cl)c1)N(CCCN1CCCC1)Cc1cccn1Cc1ccc(Cl)cc1	-	32µM	.	-	?	-
COc1ccc(C2c3c(ncn(CCN4CCOCC4)c3=N)Oc3ccc4ccccc4c32)cc1 (centres undefined)	-	?	.	-	-	-
CCOc1ccccc1NC(=O)Cn1cc(C(=O)c2ccc(Cl)cc2)c(=O)c2ccc(C)nc21	-	-	.	-	-	.
Fc1ccc2nc(Nc3ccccc3)sc2c1	-	-	-	-	-	-
CN(C)CCCN(C(=O)c1ccc(S(=O)(=O)N(C)C)cc1)c1nc2cc3c(cc2s1)OCO3	-	-	-	-	?	-
COCCNC(=S)Nc1ccc(N2CCOCC2)c(S(=O)(=O)Nc2ccccc2OC)c1	?	?	-	?	-	21µM
COC(C(=O)N/N=C(\C)c1ccc(O)cc1)c1ccccc1 (centres undefined)	-	-	-	-	-	-
O=C(CNC1CCCCCC1)Nc1ccc(N2CCCC2)cc1	.	.	-	.	?	.
Cc1cc(C(=O)Nc2ccc(Nc3ccccc3)cc2)ccc1[N+](=O)[O-]	25.1µM	10µM	-[2.29 µM]	22.4µM	-	3.36µM
